One test relates to Tov-21-G. Description: Primary qHTS to identify gynecologic anti-cancer compounds using libraries of approved drugs and bioactive compounds (AID 1345084). Note: nearly all actives have a fitted effect of over 55% in size. The following applies: Gynecologic cancer cell panel viability, ATPlite luminescence, 48 h; series mostly up to 57.5 µM. In short, it runs like this: (§1)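 In this quantitative HTS, cell killing is estimated from loss of ATP-dependent luciferase light. Cells see five compound concentrations over a 48 h exposure.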

For another test, the system named is Tov112D. The description is as above. The following applies: Gynecologic cancer cell panel viability, ATPlite luminescence, 48 h; series mostly up to 57.5 µM. Summed up: as §1
A general note: Cellular ATP, detected with luciferase, serves as a proxy for viable cell number.

Inconclusive results are not listed. Calls of active or inactive are those of the source. Calls come from the whole dose curve; as a rule, active = well fitted cell-killing curve with a large enough effect; inconclusive = small, poorly fitted or top-dose-only effect, or effect the other way; inactive = flat fitted curve, though single readings scatter.
Potency is the fitted concentration of half-maximal effect.

On to `CCCC(Nc1nc(-c2ccc(NC(=O)NCC)c(OC)c2)ncc1C)c1cccnc1` (configuration not stated), for which the Potency with Tov-21-G is 316 nM (active); with Tov112D it was 158 nM (active).

For the compound `Cc1nc(C#Cc2ccnc(Cl)c2)c(C)n1-c1ccc(F)cc1`, the Potency result in the test on Tov-21-G and in the test with Tov112D was “inactive” throughout.

Turning to `O=C(NS(=O)(=O)c1ccc(Br)s1)c1ccc(Cl)cc1Cl`, the Potency entry in the test with Tov-21-G and in the test with Tov112D was “inactive” throughout.

`O=C(NCCCCCCCCNC(=O)C(Cl)Cl)C(Cl)Cl`: the Potency entry in the test on Tov-21-G and in the test with Tov112D was “inactive” throughout.

Consider `O=C(CNC(=O)c1cccc(C(F)(F)F)c1)N[C@@H]1CCN(Cc2ccc(Cl)cc2)C1`, for which the Potency entry with Tov-21-G and in the test with Tov112D was “inactive” throughout.

Consider `O=C(Nc1cccc([N+](=O)[O-])c1)c1cccc(S(=O)(=O)N2CCCCCC2)c1`, for which the Potency entry in the test with Tov-21-G and in the test with Tov112D was “inactive” in each case.

As for `CCc1c[nH]c2ncnc(N3CC[C@](N)(CNC(=O)c4ccc(F)cc4F)C3)c12`, in the test with Tov-21-G, the Potency is 1000 nM (active). The Potency entry with Tov112D was “inactive”.

`C/C=C/C=C/C=C/C(=O)O[C@@H]1C=C2COC(=O)[C@]2(O)[C@@]2(C)CCCC(C)(C)[C@H]12`: the Potency entry with Tov-21-G and with Tov112D was “inactive” throughout.

`CC(C)c1ccc(NC(=O)c2cccs2)c(-c2nc3ccccc3[nH]c2=O)c1`: the Potency entry with Tov-21-G and in the test on Tov112D was “inactive” each time.

Take `O=C(Nc1nc2ccc([N+](=O)[O-])cc2s1)C1CCCCC1`: the Potency entry in the test on Tov-21-G and in the test on Tov112D was “inactive” throughout.

For `CC(=O)O[C@@H]1C[C@@]2(C)C(CC[C@]3(C)C2CC=C2C4CC(C)(C)CC[C@]4(C(=O)O)CC[C@]23C)C(C)(C)[C@H]1O` (some centres not stated), the Potency entry in the test on Tov-21-G and in the test on Tov112D was “inactive” throughout.

For the origin of these results see PubChem BioAssay (NCATS).
